# This is a sample that favours compounds with a hit; in the whole collection about 8.9% have one here.
# D3 ag = qHTS of D3 Dopamine Receptor Agonist: qHTS; D3R DiscoveRx beta-arrestin cells, luminescence, 90 min; max activation, %; 0.58% of 410,000 active; AID 652048, 2013; in the data active = max activation above about 30%; also: 0% is about no effect
# Target sequence (P35462 whole entry, looked up): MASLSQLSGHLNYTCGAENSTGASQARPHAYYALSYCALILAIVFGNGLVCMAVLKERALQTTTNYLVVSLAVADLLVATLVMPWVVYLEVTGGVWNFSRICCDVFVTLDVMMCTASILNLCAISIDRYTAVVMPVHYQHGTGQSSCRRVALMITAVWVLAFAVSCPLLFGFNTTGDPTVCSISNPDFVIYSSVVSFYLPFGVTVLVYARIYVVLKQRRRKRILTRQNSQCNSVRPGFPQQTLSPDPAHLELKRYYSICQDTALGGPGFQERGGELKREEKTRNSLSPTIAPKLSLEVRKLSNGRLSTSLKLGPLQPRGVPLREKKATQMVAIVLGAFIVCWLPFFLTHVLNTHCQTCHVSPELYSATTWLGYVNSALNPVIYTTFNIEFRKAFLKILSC
#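 Agonist mode: compounds and dopamine controls were applied to plated cells for 90 min at 37 degrees C after an overnight attachment at 1500 cells/well. Luminescent read-out followed 30 - 60 minutes at room temperature with DiscoveRx detection reagent.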
# D3 antag = qHTS of D3 Dopamine Receptor Antagonist: qHTS. 2.5% of 360,000 active. max response, negative = inhibition, %. D3R cells, DiscoveRx beta-arrestin luminescence, antagonist mode; hits give low values; in the data active = max response below about -50%; inconclusive = no clear call, values can overlap the other calls; also: % is scaled to controls: 0 for no effect and ±100 for the full control effect
#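 Cells expressing the human receptor were seeded at 1500 cells/well, incubated overnight at 37 degrees C in 5% CO2, then exposed to library compounds with dopamine controls for 90 minutes at 37 degrees C before luminescent detection.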
# SW480 rereplic = A quantitative high throughput screen for small molecules that induce DNA re-replication in SW480 colon adenocarcinoma cells. SW480 DNA re-replication, Hoechst DNA content imaging, 48 h. Potency, µM (top dose mostly 46.1 µM), without a hit: top-dose re-replication activation, most hits filed as activators. 1.8% of 340,000 active. AID 624297, 2012; also: potency is read from the fitted curve at half-maximal effect; % of control where 0% means no effect; nearly all actives have a fitted effect of over 55% in size
#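 Readout is total intensity of Hoechst-stained nuclei, excited at 405 nm and collected at 500-530 nm. Compound treatment lasted 48 hr at 37 C in 5% CO2 before staining.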
# MCF10A rereplic = A quantitative high throughput screen for small molecules that induce DNA re-replication in MCF 10a normal breast cells | Potency, µM (titrated, usually from 46.1 µM), for the others: at the highest dose activity, positive = re-replication, usual class: activators | 2.9% of 350,000 active | MCF 10A DNA re-replication, Hoechst nuclear intensity, 48 h; also: potency is read from the fitted curve at half-maximal effect; % of control where 0% means no effect; nearly all actives have a fitted effect of over 50% in size
# KB-3-1 tox = qHTS assay for MDR1-selective chemotherapeutics: Primary screen using the parental adenocarcinoma cell KB-3-1; KB-3-1 viability, CellTiter-Glo ATP luminescence, 72 h; Potency, µM (top dose mostly 46.1 µM), actives largely listed as cytotoxic; 1.4% of 400,000 active; also: potency is read from the fitted curve at half-maximal effect; % is scaled to controls: 0 for no effect and ±100 for the full control effect; nearly all actives have a fitted effect of over 60% in size
#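 Viability of parental KB-3-1 cells, measured by CellTiter-Glo luminescence, followed a 72 h incubation at 37 °C with pinned compounds in phenol-red-free DMEM containing 10% FBS.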
# KB-V1 MDR tox = qHTS assay for MDR1-selective chemotherapeutics: Primary screen using the drug-selected MDR subline cells KB-V1; KB-V1 MDR cells viability, CellTiter-Glo, 72 h; Potency, µM (highest dose often 46.1 µM), hits mostly cytotoxic; 3.4% of 400,000 active; also: potency is read from the fitted curve at half-maximal effect; % is scaled to controls: 0 for no effect and ±100 for the full control effect; nearly all actives have a fitted effect of over 60% in size
#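 Following 72 h at 37 degrees C with compound, KB-V1 cell viability was read by CellTiter-Glo luminescence, medium being phenol-red-free DMEM plus 10% FBS; concentration-response parameters came from normalized, curve-fitted qHTS data.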
# * hit, by the source's call; i = inactive; ? = inconclusive; · = no result shown; ! = not confirmed by another sample. Unless noted, calls follow the shape of the dose curve; as a rule, active = well fitted curve in the direction sought with a large enough effect; inconclusive = small, poorly fitted or top-dose-only effect, or another doubt; inactive = no such curve, though single readings can be large; an effect the other way counts as inactive or inconclusive.
SMILES,D3 ag,D3 antag,SW480 rereplic,MCF10A rereplic,KB-3-1 tox,KB-V1 MDR tox
Cc1occc1-c1nnc(SCC(=O)N2CCN(c3ccccc3)CC2)n1C,10,-3,-4%,1%,i,i
Cc1ccccc1CN1C(=O)c2ccccc2S(=O)c2ccc(C(=O)NC3CCC(C)CC3)cc21 (stereo unspecified),-1,·,·,·,·,·
Cc1cccc(C(=O)Nc2cccc(C(=O)N/N=C/c3ccc4c(c3)OCO4)c2)c1,0,-10,23µM*,13µM*,13µM*,i
CCOC(=O)N1CCN(Cc2nc3cc(NC(=O)c4ccc(F)cc4)ccc3n2C(C)C)CC1,-5,·,·,·,·,·
O=C1N/C(=N\N=C\c2ccc3ncccc3c2)SC1Cc1ccc(SC(F)F)cc1 (stereo unspecified),-21,-8,?,16µM*,i,?
CCC(=O)Nc1ccc(S(=O)(=O)N2CCCCC2)cc1OC,-6,-11,-8%,28%,i,i
Cc1ccc(CC(=O)NCc2ccc(Cl)cc2)cc1,2,-5,0.92µM*,7.3µM*,i,?
O=C(/C=C/c1ccc(F)cc1)N1CCN(Cc2ccccc2)CC1,-20,-69*,-11%,5%,i,i
CCOC(=O)c1ccc(OCC(=O)c2ccc(O)cc2O)cc1,2,23,-7%,20%,i,i
CC(=O)Nc1ccc(NC(=O)c2ccc(NC(=O)c3ccccc3)cc2)cc1,7,-5,?,1%,i,?
Cc1ccc(CCNC(=O)c2cn(C)c3ccc(S(=O)(=O)N4CCCCC4)cc3c2=O)cc1,-5,·,·,·,?,i
Cc1ccc(NC(=O)c2cccc(C(F)(F)F)c2)cc1NC(=O)c1[nH]cnc1C(N)=O,31*,46,-4%,15%,i,i
Nc1ccc(C(=O)OCC(=O)N2c3ccccc3Sc3ccccc32)cc1[N+](=O)[O-],4,-3,-6%,?,?,6.5µM*
CC(=O)c1ccc(NC(=O)C(C)n2nc(-c3ccccc3)ccc2=O)cc1 (stereo unspecified),-6,·,·,·,i,i
Cc1ccc2nc(-c3ccccc3)c(CN3CCOCC3)n2c1,9,-4,-13%,0.65µM*,i,i
COc1cccc(NC(=O)Cn2c(=O)n(Cc3ccco3)c(=O)c3cc(OC)c(OC)cc32)c1,1,·,·,·,i,i
CN(Cc1c(O)ccc2c1oc(=O)c1ccccc12)C1CCCCC1,-58,-57*,6%,?,?,?
O=C(c1cccc(Cl)c1)N1CCC(=O)N([C@H](COCc2cccc(Cl)c2)Cc2ccccc2)CC1,-3,2,·,·,?,?
CCOc1ccc(CNC(=O)c2cnc3sc(N4CCC(C)CC4)nn3c2=O)cc1OC,-12,·,·,·,i,i
O=C1c2cnc3nc(SCc4ccccc4)nn3c2CC2c3ccccc3CCN12 (stereo unspecified),-12,-13,4.1µM*,2.3µM*,i,i
CCCn1c(C)cc(/C=C(\C#N)C(=O)OCC(=O)Nc2ccc(OC)c(Cl)c2)c1C,-6,-12,7%,3%,i,?
Cc1cccc(-n2c(O)c(C=NCCCN3CCOCC3)c3ccccc3c2=O)c1,-3,8,-7%,7%,i,i
N=c1ccn(CC(=O)c2ccc(-c3ccccc3)cc2)cc1,-12,-18,-6%,7%,5.2µM*,i
